Columns and labels:
[1] = target: T1, Aspartate--tRNA(Asp/Asn) ligase (Mycobacterium tuberculosis (strain ATCC 25618 / H37Rv)) (UniProt P9WFW3); experiment: Assay for Asp RNA synthetase-1 from Mycobacterium tuberculosis; format: functional; design: scale not given: direction of the effect not stated beside the values; settings: 30 µM; also: in the data most compounds retested in dose-response had high values
T1 sequence (whole entry): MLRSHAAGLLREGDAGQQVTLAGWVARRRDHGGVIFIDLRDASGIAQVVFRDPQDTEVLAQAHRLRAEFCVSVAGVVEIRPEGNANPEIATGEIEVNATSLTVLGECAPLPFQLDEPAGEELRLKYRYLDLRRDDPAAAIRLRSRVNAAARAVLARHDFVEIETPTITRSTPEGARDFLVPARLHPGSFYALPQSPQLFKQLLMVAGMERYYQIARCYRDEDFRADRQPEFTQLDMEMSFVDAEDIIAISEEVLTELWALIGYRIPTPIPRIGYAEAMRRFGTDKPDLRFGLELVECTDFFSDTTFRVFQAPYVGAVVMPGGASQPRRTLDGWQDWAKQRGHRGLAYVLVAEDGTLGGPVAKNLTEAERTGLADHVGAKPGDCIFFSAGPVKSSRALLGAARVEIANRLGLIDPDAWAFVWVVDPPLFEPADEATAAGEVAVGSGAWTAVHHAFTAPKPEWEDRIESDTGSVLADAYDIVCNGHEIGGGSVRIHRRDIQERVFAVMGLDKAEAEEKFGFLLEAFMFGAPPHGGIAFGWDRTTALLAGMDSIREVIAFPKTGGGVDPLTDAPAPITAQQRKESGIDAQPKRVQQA

[2] = target: Shiga toxin 2 (Escherichia coli O157:H7) (UniProt P09385+P09386); experiment: E. coli 0.157:H7 Shiga Toxin SOP - stx2 screening assay; format: functional; design: scale not given: direction of the effect not stated beside the values; settings: 30 µM

Structure (SMILES) | Percent Effect [1] [%] | Percent Effect [2] [%]
Cc1nc(-c2ccccc2)n(CC(=O)N(C(C)C)C(C)C)n1 | 4.15 | 23.2
O=C(c1cc(COc2ccc3c(c2)OCO3)[nH]n1)N1CC=CC1CO (centres undefined) | 1.75 | -30.9
CCn1cc(NC(=O)NCC(O)CN2CCc3ccccc3C2)cn1 (centres undefined) | 6.51 | -38.6
CS(=O)(=O)N1CCOCC2(CN(Cc3ccsc3)CCO2)C1 (centres undefined) | -4.1 | 7.57
Cc1noc([C@H]2C[C@@H]3CCN(C(=O)C4CCOCC4)C[C@H]3O2)n1 | 1.08 | -0.561
Cc1cccc(-c2noc(CN3CCCC3Cn3cccn3)n2)c1 (centres undefined) | -8.22 | 28.6
CCc1cnc(CN(C)C2CCN(CCc3cccs3)C2)o1 (centres undefined) | 2.92 | 23.3
Cc1ncsc1C(=O)NCCn1nc2ccccn2c1=O | -1.86 | 15
CC(=O)N1CCCC(c2cnc(-c3c(C)nn(C)c3C)cn2)C1 (centres undefined) | -3.49 | -14.1
CCC(C)NC(=O)NCCCn1nc2ccccn2c1=O (centres undefined) | 1.23 | 22.8
Cc1ccc(NC(=O)Nc2cnc(N3CCN(C)CC3)nc2)c(Cl)c1 | -3.19 | -20.4
COC(=O)C(NC(=O)COC1CCCC1)c1cc(F)ccc1F (centres undefined) | -3.52 | -22.4
CCC(O)CNC(=O)c1coc(COc2ccc3sc(C)nc3c2)n1 (centres undefined) | 5.32 | -27.2
CS(=O)(=O)NCc1cc2n(n1)CCCN(Cc1nc3ccccc3[nH]1)C2 | -3.96 | 22.6
CCS(=O)(=O)N1CCCc2ccc(NC(=O)Cc3ccc(F)cc3)cc21 | 3.34 | 7.51
CC(CNC(=O)N1CCSCC1)Cc1cccs1 (centres undefined) | 1.56 | 6.01
Cn1cnc2c1C(COCC1CC1)CN(C(=O)Cc1ccsc1)C2 (centres undefined) | 0.364 | -17.9

— ChEMBL document CHEMBL3988442, “University of Dundee, Small-Polar-MMV Screening Library” (2021)
